# Sampled rows, rich in hits. Any-hit rate of the full collection: about 4.8%.
# DAX1 inh-1: NR0B1 (DAX1) inhibition; HEK293 Gal4-DAX1 luciferase reporter, luminescence; inhibition, % at 6.75 µM; P51843; hit rate 0.99% among 340,000;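 active = inhibition above the mean over all tested compounds plus 3 SD, cut at about 4.2% in these data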;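 also: 0% = DAX1-transfected cells with DMSO and 100% = empty-vector control cells with DMSO; inhibition shows as a rise in luminescence from relieved DAX1 repression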
# Target sequence (P51843 207-470 limits assumed): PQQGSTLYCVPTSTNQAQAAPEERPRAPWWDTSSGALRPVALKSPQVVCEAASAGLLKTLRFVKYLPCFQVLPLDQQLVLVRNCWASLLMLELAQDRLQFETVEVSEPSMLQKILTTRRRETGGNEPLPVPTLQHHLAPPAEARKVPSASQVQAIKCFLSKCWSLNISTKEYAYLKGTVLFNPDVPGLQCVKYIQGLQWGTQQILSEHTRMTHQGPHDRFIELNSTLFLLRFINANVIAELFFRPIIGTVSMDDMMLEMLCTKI
# SMARCA2 activ: increases SMARCA2 function in MMTV reporter cells; hit rate 1% among 370,000; MG213 cells, MMTV-luciferase reporter, dexamethasone, overnight; activation, % at 9.1 µM; in the data active = activation above about 7.8%;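 also: 0% = vehicle wells and 100% = reference activator wells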
# DAX1 inh-2: blocks DAX1 repression of SF-1 activated StAR promoter; HEK293T StAR-luciferase reporter, SF-1/DAX-1 repression relief; inhibition, % at 6.8 µM; hit rate 1.1% among 370,000;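 active = inhibition above the mean over all tested compounds plus 3 SD, cut at about 3.6% in these data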;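 also: 0% = DAX-1 cells with DMSO and 100% = cells lacking DAX-1 with DMSO; higher inhibition means more luminescence from relief of DAX-1 repression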
# hgDAF-12 ag: agonists of H. glycines DAF-12 nuclear receptor; activation, % at 6.8 µM; AID 687014; hit rate 1.8% among 370,000; HEK293 GAL4-hgDAF12 UAS-luciferase reporter, agonist luminescence; normalized to butyrate control;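 active = activation above a cutoff set at the mean of all screened compounds plus 3 SD, cut at about 10% in these data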;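 also: 0% = DMSO wells and 100% = sodium butyrate wells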
# hcDAF12 agonist: activators of H. contortus DAF-12 nuclear receptor; hit rate 1.4% among 370,000; AID 652067; HEK293 hcDAF-12 lit1-tk-luc reporter, luminescence; 0% DMSO, 100% Δ7-dafachronic acid; activation, % at 6.8 µM;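 active = activation above the mean of all tested compounds plus 3 SD, cut at about 5.5% in these data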;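 also: 100% = response to 3 µM Δ7-dafachronic acid high control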
# ssDAF-12 act: activates DAF-12 receptor from parasite S. stercoralis; AID 652126; activation, % at 6.8 µM; hit rate 1% among 370,000; HEK293 ssDAF-12/GRIP1 lit1-tk-luc reporter, luminescence; % of 3 µM dafachronic acid response;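 active = activation above the mean over all tested compounds plus 3 SD, cut at about 0.9% in these data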;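 also: 0% = DMSO-only wells and 100% = 3 µM delta7-dafachronic acid wells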
# Starred values were filed as active, the others as inactive; · = no result given.
SMILES,DAX1 inh-1,SMARCA2 activ,DAX1 inh-2,hgDAF-12 ag,hcDAF12 agonist,ssDAF-12 act
O=C(O)c1c(Cl)cccc1Cl,1,1,1,0,0,0
CCOC(=O)C1=C(COC(=O)c2ncc(Cl)c(Cl)c2Cl)NC(=O)NC1C (stereo not drawn),1,3,0,1,-2,-1
COc1cc(NC(=O)N2CCc3nc(Nc4cc(Cl)cc(Cl)c4)ncc3C2)cc(OC)c1OC,·,-1,-2,-4,0,-2
COc1cccc(-c2cnc(C(O)c3c(C)cccc3C)[nH]2)c1 (stereo not drawn),·,0,1,0,-2,-1
NC(=O)NC(=O)COC(=O)c1ccc2noc(-c3ccccc3)c2c1,-1,-1,1,12*,2,0
CCOC(=O)C(C)Sc1ccc2nnc(CCNS(=O)(=O)c3ccccc3)n2n1 (stereo not drawn),5.8*,1,0,0,-1,-1
CC(=O)Nc1ccc(NCCc2cccs2)cc1,·,-1,0,-2,-1,-1
COc1cc(C(=O)N/C(=C\c2cn(C)c3ccccc23)C(=O)NCCCO)cc(OC)c1OC,4.7*,-2,0,-2,-1,-2
CC(C)CN1C(=O)C[C@@]2(C(=O)N(C)c3ccc(NS(=O)(=O)C4CC4)cc32)C1c1ccccc1 (stereo partly drawn),·,-2,1,4,0,-1
Nc1ccc2oc3ccc(N)cc3c(=O)c2c1,0,2,4.2*,11*,5.6*,1
CCOc1ccccc1NC(=O)C(OC(=O)C1CC1)c1ccccc1 (stereo not drawn),1,2,0,-1,-1,-1
CCOC(=O)CSc1nc(CC)nc2ccccc12,0,2,0,1,0,-2
COc1ccc(NC(=O)N2CCc3ccccc3C2)cc1OC,1,-1,-1,2,-1,-1
CCc1nc2ccccc2c(=O)n1NC(=O)c1c(O)c2ccccc2[nH]c1=O,4.9*,-1,0,-2,0,-1
O=C(N/N=C/c1ccc(-c2cccc([N+](=O)[O-])c2)o1)c1cccs1,0,6,-1,5,5.7*,1.8*
Clc1ccc(Nc2nc(-c3ccncc3)cs2)cc1,0,3,1,7,1,1
O=C1N=C(N2CCCCC2)S/C1=C\c1ccccc1F,4.3*,1,0,4,0,-1
O=C(Nc1ccccc1N1CCOCC1)c1ccc(N2CCOCC2)c([N+](=O)[O-])c1,-1,-3,0,-2,-1,-2
O=C(Nc1nc2ccccc2[nH]1)c1ccccc1[N+](=O)[O-],3,4,1,8,1,-1
O=C(CSc1ccccn1)Nc1ccc(Cl)cn1,3,2,0,3,-1,-1
O=C(/C=C/c1cccc(Cl)c1)NCCc1ccccc1,0,3,1,7,2,0
Cc1ccc2cc(CCNC(=O)CCCc3ccccc3)c(=O)[nH]c2c1C,0,-1,2,0,2,-1
COC(=O)C(Cc1ccccc1)NC(=O)c1cccc(S(=O)(=O)N(C)C)c1 (stereo not drawn),4.4*,-2,0,0,-1,-1
CC(C)[C@H](NC(=O)c1ccccc1Cl)C(=O)OCc1cc([N+](=O)[O-])cc2c1OCOC2,-1,-2,0,-1,-1,1.0*
CS(=O)(=O)N(CC(=O)N1CCN(Cc2ccccc2)CC1)c1cccc(Cl)c1,-1,0,0,-1,-3,0
SMILES,DAX1 inh-1,SMARCA2 activ,DAX1 inh-2,hgDAF-12 ag,hcDAF12 agonist,ssDAF-12 act
O=c1c2ccccc2nc2c3ccccc3c(NCCO)nn12,0,0,2,6,4,-1
O=[N+]([O-])c1ccc(Nc2ccc3ccccc3c2)nc1,1,6,-1,11*,3,-1
CCCCOC(=O)/C=C\C(=O)OCCCC,6.9*,1,1,-1,-1,-1
CCOc1ccc(NC(=O)COc2ccc3c(c2)CCC3)cc1OC,0,-2,0,-4,0,-1
O=C1NC2(CCCCC2)C(=O)N1c1ccccc1,5.8*,1,-1,0,-1,-1
O=C(CCCCCNC(=O)N1CCn2c1nc1ccccc12)N[C@@H](Cc1ccccc1)C(=O)O,4.5*,0,1,2,0,0

# Screening results (PubChem BioAssay)
